Hits are enriched below; roughly 9.3% of the tested compounds scored in any of these assays.
mHtt clearance = mutant huntingtin protein clearance; HeLa Exon1htt(103Q)mCFP, aggregate imaging; zero = plate's median compound well; inhibition, % at 1.5 µM; actives 0.42% (n = 47,000);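 active means inhibition of aggregate fluorescence above about 70%, also judged a hit by eye on the cell image, limit read from the data, passing the limit was not always enough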;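 further: cells exposed to compound for three days before fixation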
M1 agonist = M1 muscarinic receptor agonism. CHO-M1 cells, Fluo-4 calcium fluorescence, agonist mode; stronger effect = higher value. actives 3% (n = 64,000). AID 626. B-score at 10 µM;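 active means fluorescence rise, raw or as B-score row- and column-corrected plate score, outside the 99.7% band of its plate's samples, either direction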
A340 absorber = compound absorbs light at 340 nm | AID 708 | compound absorbance at 340 nm, fold over control | fold change at 10 µM | 65,000 tested, under 10 active;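 active means at 10 µM dose, initial 340 nm absorbance at least 2 fold that of control wells; inactive means change under 2 fold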;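 further: initial absorbance extrapolated from kinetic A340 decline of NADH oxidation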
NADH enzymes = inhibitors of enzymes used to reach an NAD/NADH endpoint; actives 0.02% (n = 65,000); IC50, µM (titrated, usually from 10 µM), for inactives: top-dose inhibition; coupled PK/LDH NADH assays, four targets; AID 774;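 active means single-dose screening hits from any of four coupled enzyme assays that gave an IC50 when retested across doses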;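 further: the DPM-DC format reads NADH fluorescence rather than 340 nm absorbance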
M1 antag = blocks the rat M1 muscarinic receptor response to acetylcholine. actives 3.4% (n = 64,000). CHO-M1 cells, Fluo-4 calcium, ACh EC80 antagonist mode; stronger effect = lower value. B-score at 10 µM. AID 628. P08482;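 active means calcium fluorescence response, raw or row-and-column corrected B-score, differing from the plate sample mean either way at a set confidence level, mostly lower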
Target sequence (P08482 whole entry, looked up): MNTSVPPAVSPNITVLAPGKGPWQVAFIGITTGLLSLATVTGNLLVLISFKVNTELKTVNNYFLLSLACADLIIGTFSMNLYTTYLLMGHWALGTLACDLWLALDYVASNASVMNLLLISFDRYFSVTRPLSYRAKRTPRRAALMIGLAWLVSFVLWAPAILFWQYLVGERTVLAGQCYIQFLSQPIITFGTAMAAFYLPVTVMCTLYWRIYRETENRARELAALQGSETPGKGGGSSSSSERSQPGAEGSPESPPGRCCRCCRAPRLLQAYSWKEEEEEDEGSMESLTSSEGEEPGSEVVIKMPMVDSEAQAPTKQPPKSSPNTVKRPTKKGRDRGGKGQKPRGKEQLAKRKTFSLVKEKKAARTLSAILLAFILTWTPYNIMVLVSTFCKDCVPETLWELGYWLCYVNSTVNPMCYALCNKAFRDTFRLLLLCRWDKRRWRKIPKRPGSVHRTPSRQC
Autofluor 339 = intrinsic fluorescence of library compounds, ex339/em460 – biochemical, MLSMR library, data from DPM-DC assay, artefact control, profiling panel. actives 5.5% (n = 65,000). compound autofluorescence, ex339/em460 nm, NADH buffer; stronger effect = higher value; 1 = no-compound wells, NADH background. fluorescence fold increase at 10 µM. AID 709;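 active means at 10 µM, mean starting fluorescence two-fold or more over control wells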;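 further: signal is the first read of a kinetic run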
M1 antag conf = confirmation of rat M1 muscarinic receptor antagonists; actives 43% (n = 1,700); shares compounds with M1 antag; calcium response (max-min fluorescence) at 10 µM; CHO-M1 cells, Fluo-4 calcium, ACh EC80 antagonism; stronger effect = lower value;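 active means calcium response below the same-plate mean of wells given acetylcholine alone at its 80%-effect dose, minus 3 SD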;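 further: raw fluorescence intensity difference in arbitrary instrument units and not normalized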
mGluR4 antag = acts on human mGluR4 in M1 antagonist selectivity test. fluorescence response (max-min) at 10 µM. shares compounds with M1 antag. actives 0.9% (n = 1,700). CHO-mGluR4 calcium flux, Fluo-4 fluorescence, glutamate EC80; stronger effect = lower value. AID 678;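 active means fluorescence response below the plate's average for near-maximal glutamate wells, less 3 SD of those wells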;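 further: raw unnormalized fluorescence span taken in the window right after glutamate addition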
An asterisk follows results filed as active; . = no result given.

SMILES	mHtt clearance	M1 agonist	A340 absorber	NADH enzymes	M1 antag	Autofluor 339	M1 antag conf	mGluR4 antag
N#Cc1nc(COc2ccccc2)oc1NCCN1CCOCC1	-32.4	0.65	1	4.0%	0.0861	1.05	.	.
Cc1nnc(NC(=O)C2CCCN(S(=O)(=O)Cc3ccccc3)C2)s1 (configuration not stated)	.	0.586	1.04	4.0%	0.241	1.12	.	.
C=CCC(O)(CCN1CCCCC1)c1ccccc1 (configuration not stated)	-27.2	0.416	1	6.0%	-8.04*	1.08	97.4*	230
O=C(CCCCCn1c(=O)[nH]c2ccccc2c1=O)NCCCN1CCN(c2ccccc2F)CC1	.	0.309	0.99	3.0%	-3.55*	1.09	506	220
CCc1ccc(C(C)NC(=O)Cn2cnc3c(=O)n(C)c(=O)n(C)c32)cc1 (configuration not stated)	-14.8	.	.	.	.	.	.	.
CC(=O)Nc1c2c(nn1-c1ccc(C)cc1C)CSC2	19.5	-0.309	0.99	4.0%	-1.92*	1	641	259
O=C1C2C3C=CC(O3)C2C(=O)N1CC(O)c1ccccc1 (configuration not stated)	-25.8	.	1.05	6.0%	.	1.1	.	.
CN1CCN(CCC(=O)Nc2ccc(OCc3ccccc3)cc2)CC1	-27.0	-1.72	1.02	6.0%	-1.73*	1.03	557	258
O=C(Nc1cccc(-c2nc3ccccc3[nH]2)c1)c1ccco1	12.9	0.894	0.98	7.0%	-0.608	1.08	.	.
COc1ccc(S(=O)(=O)NCC(=O)N(CC(=O)NCC2CCCO2)c2ccccc2C)cc1 (configuration not stated)	-37.8	-0.158	0.96	4.0%	-0.0618	1.05	.	.
O=c1c2ccccc2[nH]c(=S)n1CCCN1CCN(C2CCCCC2)CC1	23.7	0.243	1.07	0.0%	-2.31*	1.11	485*	232
CCOC(=O)c1c(C)[nH]c(C(=O)COC(=O)c2ccc(F)c(S(=O)(=O)N3CCOCC3)c2)c1C	.	-0.834	0.99	2.0%	0.156	1.01	.	.
COc1ccccc1-n1c(C)nnc1SCC(N)=O	.	0.199	0.99	4.0%	-4.33*	1	486	233
CCOC(=O)N1CCC(Nc2c(N3CCN(c4cccc(C(F)(F)F)c4)CC3)c(=O)c2=O)CC1	2.3	0.491	1.02	6.0%	1.12	1.11	.	.
O=C(Cn1nnc(-c2ccc(Cl)cc2)n1)NCC1CCCCC1	.	0.339	0.98	9.0%	1.26	1	.	.
COc1ccc(NC(=O)c2ccc(CN3CCN(c4ccccc4)CC3)cc2)cc1OC	.	-0.569	1.07	2.0%	-2.73*	1.07	593	240
CCOC(=O)N1CCC(NC(=O)CCc2c(C)nc3c(c(C)nn3C(C)(C)C)c2C)CC1	-64.6	-0.0719	0.99	7.0%	-1.04*	1.06	430	228
O=C1CC(C2CCCO2)C(=O)N1c1ccccc1 (configuration not stated)	-4.6	.	.	.	.	.	.	.
CCCCn1c(Cc2ccccc2)n[nH]c1=S	.	-0.463	1.04	5.0%	-11.6*	1.06	53*	263
COc1ccc2cc(C#N)c(SCC(=O)N3CCCC3)nc2c1	-59.7	-0.409	1.01	6.0%	0.0171	1.8	.	.
O=C(CSc1nnc(CNC(=O)c2ccccc2F)o1)c1ccccc1	.	-1.96	1.03	4.0%	-3.24*	1.14	611	245
COc1ccc(NC(=O)CCc2nc(-c3ccccc3F)no2)cc1	.	-2.33	1	2.0%	0.185	1.08	.	.
CCOc1ccc2nc(N3CCC(C(=O)N4CCN(C5CCCCC5)CC4)CC3)sc2c1	.	-2.18	1	2.0%	-2.91*	1.02	378*	243
O=C(Nc1ccc2c(c1)OCO2)C(c1ccccc1)N1CCCCC1 (configuration not stated)	.	-0.628	1.04	0.0%	-3.39*	1.1	501*	205
COc1ccc(C2c3c(oc4ccc(F)cc4c3=O)C(=O)N2CCN2CCOCC2)cc1OC (configuration not stated)	.	-0.679	1.07	4.0%	0.0102	1.07	.	.
SMILES	mHtt clearance	M1 agonist	A340 absorber	NADH enzymes	M1 antag	Autofluor 339	M1 antag conf	mGluR4 antag
COc1ccc(C2CC(c3cc(OC)ccc3OC)n3nnnc3N2)cc1 (configuration not stated)	.	1.37	1.03	3.0%	-17.1*	1.18	635	240
Cc1ccccc1CS(=O)(=O)CCC(=O)NCCCN1CCN(c2ccccc2F)CC1	-23.5	0.155	1.01	7.0%	-0.363	1.12	.	.
O=C(Nc1ccc(F)cc1)C1CCCCC1	-17.6	-0.0771	1.02	2.0%	0.117	1.03	.	.
O=C(CSc1nnc2sc3ccccc3n12)c1ccco1	.	-0.0371	0.98	3.0%	1.02	0.97	.	.
COc1cccc(NS(=O)(=O)c2c(C)n(C)c(=O)n(C)c2=O)c1	-383.0	.	.	.	.	.	.	.
Cc1ccc(S(=O)(=O)Cn2nnnc2C(C(C)C)N2CCSCC2)cc1 (configuration not stated)	14.7	0.742	1.01	2.0%	-2.33*	1.06	646	240
Cc1cc(-c2ccccc2)c2nncn2n1	.	0.353	1	2.0%	-13.7*	1.2	635	206
CCC(Sc1nc(C)cc(=O)[nH]1)C(=O)Nc1nnc(C)s1 (configuration not stated)	0.3	-0.282	1.02	10.0%	-2.46*	1.05	522	184
Cc1nnc(SCC(=O)c2cc(C)n(-c3ccc4c(c3)OCO4)c2C)s1	6.2	1.53	1.02	6.0%	-0.153	1.04	.	.
CCOC(=O)c1c(C)oc2ccc(O)c(CN(C)C)c12	.	-0.00901	0.99	3.0%	-1.3*	1	460	234
CCNC(=O)c1cc2c(=O)n3cccc(C)c3nc2n(Cc2ccc(C)cc2)c1=N	.	0.794	1.03	9.0%	-2.87*	3.8*	609	198
Cc1c(Cl)cccc1Nc1ccccc1C(=O)O	.	0.484	1	2.0%	0.0426	1.01	.	.
Cc1ccc(S(=O)(=O)N2CCC(C(=O)N3CCC[C@H]3C(=O)NCc3ccco3)CC2)cc1	.	-0.181	0.99	7.0%	-2.21*	1.12	555*	210
COc1ccc(S(=O)(=O)N(CCc2ccccc2)CC(=O)O)cc1	-8.9	.	.	.	.	.	.	.
O=C(CCN1CCc2ccccc2C1)c1ccc2c(c1)OCCO2	52.2	-0.166	1	5.0%	-5.73*	1.14	487*	254
CCCCC(=O)Nc1nc(C)c(C(C)=O)s1	-4.5	0.0177	1.06	0.0%	-0.722	1.07	.	.

Assay outcomes as filed in PubChem BioAssay.
